Measured potencies and affinities stand elsewhere. Records with an inconclusive call do not appear. Calls of active or inactive are those of the source. Unless noted, how the calls were made is not given here.
Columns and labels:
[1] = RMG-1 ovarian cancer cell viability loss – cherry-pick, dose response (AID 687029;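 active means signal drop whose fitted half-maximal concentration is at most twice the top valid dose, in every test run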;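 further: cells exposed to compound for 96 hours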)
[2] = IOSE-T80 viability loss, PAX8-independent line – cell-based, cherry-pick, selectivity assay for PAX8 inhibitor project, dose response (AID 687032;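 active means fitted half-maximal concentration for viability loss no higher than twice the top valid dose, in every repeat run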;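 further: cells exposed to compound for 96 h before reading; 0% = neutral control wells and -100% = 2 µM mitoxantrone kill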)
[3] = CMV-driven luciferase expression suppression in HEK293 – cell-based, luminescence, dry powder, counter-screen for Pax8 inhibitor project, dose response (AID 743020;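 active means signal-lowering compounds whose fitted half-maximal concentration is at or below twice the top tested dose in every run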;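 further: HEK293 cells stably expressing the CMV luciferase reporter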)
[4] = general cell-killing toxicity readout – plate reader, dry powder samples, cytotoxicity control for PAX8 inhibitor project, dose response (AID 743021)
[5] = IGROV1 cell killing – plate reader, dry powder samples, PAX8 inhibitor project, dose response (AID 743043);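 further: more negative means fewer viable cells or more cytotoxicity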
[6] = OVCAR-3 cell viability loss – plate reader, dry powder samples, PAX8 inhibitor project, dose response (AID 743044); settings: max activity: at 35 µM, active compounds read low unless noted
[7] = toxicity toward immortalized ovarian surface epithelium – cell-based, plate reader, dry powder samples, cytotoxicity control for PAX8 inhibitor project, dose response (AID 743045);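 further: 0% = neutral control median and -100% = positive control median; more negative values mean more cell killing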
[8] = A2780 cell killing – plate reader, dry powder samples, cytotoxicity control, dose response (AID 743046);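 further: 0% = neutral control wells and -100% = cytotoxic reference compound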
[9] = OVCAR8 cell viability loss – plate reader, dry powder samples, PAX8 project, dose response (AID 743197)

Measured: max activity

COc1ccc(S(=O)(=O)N(C)C[C@H]2Oc3ccc(NC(=O)Nc4ccc(C(F)(F)F)cc4)cc3CC(=O)N([C@H](C)CO)C[C@@H]2C)cc1
inactive: [1] | [2] | [3] | [4] | [5] | [6] 26.7% [at 16 µM, active compounds read low] | [7] | [8] | [9]

C[C@@H]1CCCCO[C@@H](CN(C)Cc2ccc(Cl)c(Cl)c2)[C@H](C)CN([C@H](C)CO)C(=O)c2cc(NC(=O)Nc3ccccc3)ccc2O1
inactive: [1] | [2] | [3] | [4] | [5] | [6] 13.2% [at 0.5 µM, active compounds read low] | [7] | [8] | [9]

C[C@@H]1CCCCO[C@@H](CN(C)Cc2ccc(C(F)(F)F)cc2)[C@H](C)CN([C@H](C)CO)C(=O)c2cc(NC(=O)Cc3ccccc3)ccc2O1
inactive: [1] | [2] | [3] | [4] | [5] | [6] -36.2% | [7] | [8] | [9]

Cc1ccc(S(=O)(=O)N(C)C[C@H]2OCCCC[C@@H](C)Oc3ccc(NS(=O)(=O)c4ccc(F)cc4)cc3C(=O)N([C@@H](C)CO)C[C@H]2C)cc1
inactive: [1] | [2] | [3] | [4] | [5] | [6] -18.9% [at 0.5 µM, active compounds read low] | [7] | [8] | [9]

COc1ccc(NC(=O)Nc2ccc3c(c2)CC(=O)N([C@@H](C)CO)C[C@@H](C)[C@@H](CN(C)Cc2ccc(Oc4ccccc4)cc2)O3)cc1
inactive: [1] | [2] | [3] | [4] | [5] | [6] 14.4% [at 18 µM, active compounds read low] | [7] | [8] | [9]

C[C@@H]1CN([C@H](C)CO)C(=O)Cc2cc(NS(=O)(=O)c3ccccc3)ccc2O[C@@H]1CN(C)S(=O)(=O)c1ccc(Cl)cc1
inactive: [1] | [2] | [3] | [4] | [5] | [6] 47.5% | [7] | [8] | [9]

O=C(C[C@@H]1C[C@H]2c3cc(NC(=O)C4CCOCC4)ccc3O[C@H]2[C@H](CO)O1)NCc1ccc(Oc2ccccc2)cc1
inactive: [1] | [2] | [3] | [4] | [5] | [6] -20% [at 8 µM, active compounds read low] | [7] | [8] | [9]

COc1ccc(S(=O)(=O)Nc2ccc3c(c2)CC(=O)N([C@@H](C)CO)C[C@@H](C)[C@H](CN(C)Cc2ccc(-c4ccccc4)cc2)O3)cc1
inactive: [1] | [2] | [3] | [4] | [5] | [6] 35.7% [at 1 µM, active compounds read low] | [7] | [8] | [9]

C[C@H]1CCCCO[C@H](CN(C)S(=O)(=O)c2ccc(Cl)cc2)[C@@H](C)CN([C@@H](C)CO)C(=O)c2cc(NS(=O)(=O)c3ccc(Cl)cc3)ccc2O1
inactive: [1] | [2] | [3] | [4] | [5] | [6] -21.5% | [7] | [8] | [9]

CCCC#Cc1ccc([C@@H]2[C@H]3CN(S(=O)(=O)c4ccccc4F)CCCCN3[C@H]2CO)cc1
inactive: [1] | [2] | [3] | [4] | [5] | [6] 36.9% [at 8 µM, active compounds read low] | [7] | [8] | [9]

C[C@H]1CCCCO[C@H](CN(C)Cc2ccc(Cl)c(Cl)c2)[C@@H](C)CN([C@@H](C)CO)C(=O)c2cc(NC(=O)Nc3ccc(F)cc3)ccc2O1
inactive: [1] | [2] | [3] | [4] | [5] | [6] -19.8% [at 0.26 µM, active compounds read low] | [7] | [8] | [9]

CN1c2ccc(-c3ccc(C#N)cc3)cc2[C@@H]2[C@@H](CCN2C(=O)NC2CCCCC2)[C@@H]1CO
inactive: [1] | [2] | [3] | [4] | [5] | [6] -6.17% [at 4.2 µM, active compounds read low] | [7] | [8] | [9]

C[C@H](O)C#Cc1cnc2c(c1)C(=O)N([C@H](C)CO)C[C@H](C)[C@H](CN(C)Cc1ccc(-c3ccccc3)cc1)O2
inactive: [1] | [2] | [3] | [4] | [5] | [6] 9.01% [at 0.26 µM, active compounds read low] | [7] | [8] | [9]

C[C@@H]1CN([C@@H](C)CO)C(=O)c2cc(NC(=O)c3ccccc3)ccc2O[C@@H](C)CCCCO[C@H]1CN(C)Cc1ccc(C(F)(F)F)cc1
inactive: [1] | [2] | [3] | [4] | [5] | [6] -28.2% [at 0.26 µM, active compounds read low] | [7] | [8] | [9]

C[C@@H]1CN([C@@H](C)CO)S(=O)(=O)c2ccc(C#Cc3ccccc3F)cc2O[C@H]1CN(C)CC1CCOCC1
inactive: [1] | [2] | [3] | [4] | [5] | [6] -11.1% [at 8 µM, active compounds read low] | [7] | [8] | [9]

C[C@H]1CN([C@@H](C)CO)C(=O)c2cccc(NC(=O)Nc3ccc(F)cc3)c2O[C@H]1CN(C)C(=O)Nc1ccc(C(F)(F)F)cc1
inactive: [1] | [2] | [3] | [4] | [5] | [6] 10.2% [at 0.26 µM, active compounds read low] | [7] | [8] | [9]

COc1cccc(S(=O)(=O)N(C)C[C@H]2OCc3ccccc3-c3c(n(C)c4ccccc34)C(=O)N([C@@H](C)CO)C[C@H]2C)c1
inactive: [1] | [2] | [3] | [4] | [5] | [6] -13.7% | [7] | [8] | [9]

C[C@@H]1CN([C@@H](C)CO)C(=O)c2cc(NS(=O)(=O)c3ccc(Cl)cc3)ccc2O[C@@H](C)CCCCO[C@H]1CN(C)Cc1ccc(C(F)(F)F)cc1
inactive: [1] | [2] | [3] | [4] | [5] | [6] 22.1% [at 16 µM, active compounds read low] | [7] | [8] | [9]

C[C@@H]1CCCCO[C@@H](CN(C)Cc2ccc(C(F)(F)F)cc2)[C@H](C)CN([C@@H](C)CO)C(=O)c2cc(NS(=O)(=O)c3ccccc3)ccc2O1
inactive: [1] | [2] | [3] | [4] | [5] | [6] 11.3% [at 2.1 µM, active compounds read low] | [7] | [8] | [9]

COc1ccc(S(=O)(=O)N2CCCCN3[C@H](C2)[C@@H](c2ccc(C#CC(C)C)cc2)[C@@H]3CO)cc1
inactive: [1] | [2] | [3] | [4] | [5] | [6] 10.6% [at 8 µM, active compounds read low] | [7] | [8] | [9]

COc1ccccc1S(=O)(=O)N(C)C[C@@H]1Oc2cc(C#CCC3CCCC3)ccc2S(=O)(=O)N([C@@H](C)CO)C[C@@H]1C
inactive: [1] | [2] | [3] | [4] | [5] | [6] -15.5% | [7] | [8] | [9]

C[C@H](CO)N1C[C@H](C)[C@H](CN(C)Cc2ccc3c(c2)OCO3)Oc2ccc(NC(=O)Nc3cccc4ccccc34)cc2C1=O
inactive: [1] | [2] | [3] | [4] | [5] | [6] 49.4% [at 4.2 µM, active compounds read low] | [7] | [8] | [9]

Cc1ccc(S(=O)(=O)N(C)C[C@@H]2Oc3c(NC(=O)c4ccc(-c5nccs5)cc4)cccc3C(=O)N([C@@H](C)CO)C[C@@H]2C)cc1
inactive: [1] | [2] | [3] | [4] | [5] | [6] 61.7% [at 0.26 µM, active compounds read low] | [7] | [8] | [9]

C[C@@H]1CCCCO[C@@H](CN(C)Cc2ccc(Cl)c(Cl)c2)[C@H](C)CN([C@@H](C)CO)C(=O)c2cc(NC(=O)Cc3ccccc3)ccc2O1
inactive: [1] | [2] | [3] | [4] | [5] | [6] -29.2% [at 16 µM, active compounds read low] | [7] | [8] | [9]

C[C@@H]1CN([C@@H](C)CO)C(=O)Cc2cc(NC(=O)C3CC3)ccc2O[C@H]1CN(C)Cc1ccc(-c2ccccc2)cc1
inactive: [1] | [2] | [3] | [4] | [5] | [6] 11.5% [at 0.26 µM, active compounds read low] | [7] | [8] | [9]

CC(C)CC#Cc1ccc2c(c1)O[C@H](CN(C)S(=O)(=O)c1ccc(F)cc1)[C@H](C)CN([C@@H](C)CO)S2(=O)=O
inactive: [1] | [2] | [3] | [4] | [5] | [6] -39.6% | [7] | [8] | [9]

C[C@H](CO)N1C[C@H](C)[C@H](CN(C)C(=O)Nc2ccc(-c3cccs3)cc2)OCc2cnnn2CCCC1=O
inactive: [1] | [2] | [3] | [4] | [5] | [6] -11.7% | [7] | [8] | [9]

Cc1ccc(S(=O)(=O)N(C)C[C@@H]2Oc3cc(C#Cc4ccncc4)ccc3S(=O)(=O)N([C@@H](C)CO)C[C@H]2C)cc1
inactive: [1] | [2] | [3] | [4] | [5] | [6] -28.9% [at 16 µM, active compounds read low] | [7] | [8] | [9]

C[C@@H]1CCCCO[C@@H](CN(C)S(=O)(=O)c2ccc(Cl)cc2)[C@H](C)CN([C@@H](C)CO)C(=O)c2cc(NS(=O)(=O)c3ccc(Cl)cc3)ccc2O1
inactive: [1] | [2] | [3] | [4] | [5] | [6] -34.3% [at 16 µM, active compounds read low] | [7] | [8] | [9]

— PubChem BioAssay
